Measured values published in PubChem BioAssay (NCATS).
Results filed as inconclusive are left out. Calls of active or inactive are those of the source. Unless noted, the call rests on the fitted dose curve; in most records, active means well fitted curve in the direction sought with a large enough effect; inconclusive means small, poorly fitted or top-dose-only effect, or another doubt; inactive means no such curve, though single readings can be large; an effect the other way counts as inactive or inconclusive.

Assays:
[1] = molecular target: Lysosomal acid glucosylceramidase (Homo sapiens) (UniProt P04062); test: Glucocerebrosidase-p2 (AID 348; in the data active means potency below about 10 µM; further: potency means the concentration at half of the fitted maximal effect); details: purified GBA, blue fluorogenic substrate, 40 min
In short: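 Normal human glucocerebrosidase (0.2 nM) with blue fluorogenic substrate (80 uM final) in citrate/phosphate pH 5.9 with 10mM sodium taurocholate, 0.01% tween-20; 40 min RT, NaOH/glycine stop; fluorescence Ex 365/Em 440; AC50 from a titration from 0.6 nM upwards.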

[2] = AP1 Signaling Pathway (AID 357; active means well fitted curve in either direction with a large enough effect, not every such curve was filed as active;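 further: ME-180 reporter cells stimulated with EGF at its EC50 level; on the % scale 0 is the no-effect control and ±100 the full control effect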); details: ME-180 AP-1-bla reporter, EGF-induced, beta-lactamase ratio, 5 h; at 7.69 µM (top of the series) unless noted
In short: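 Beta-lactamase reporter under AP-1 response element, ME-180 background. Stimulus: EC50 EGF. Compound exposure 5 h, 37 °C. Detection: CCF4, 2.5 h RT, 460/530 nm. Values: AC50 from titration.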

[3] = molecular target: Cytochrome P450 1A2 (Homo sapiens) (UniProt P05177); test: p450-cyp1a2 (AID 410; calls by dose curve; further: potency means the concentration at half of the fitted maximal effect;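 on activity change, negative = inhibition: -100% = full effect of reference inhibitor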); details: recombinant CYP1A2, luciferin-ME demethylation, luminescence; series mostly up to 57 µM
In short: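 20nM CYP1A2, 100uM Luciferin-ME (=Km), 100mM KPO4; cpd 10 min RT; +NADPH regen, 60 min RT; stop/detect 20 min; luminescence. Normalized to furafylline 57 uM = full inhibition.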

[4] = NFAT Signaling Pathway (AID 444; active means well fitted curve in either direction with a large enough effect, not every such curve was filed as active;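 further: carbachol stimulus at about its EC50 of 1 µM final; on the % scale 0 is the no-effect control and ±100 the full control effect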); details: Jurkat NFAT-bla M1, carbachol, beta-lactamase ratio, 5 h; at 7.69 µM (top of the series) unless noted
In short: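 Jurkat cells with NFAT-driven β-lactamase reporter and co-expressed M1 receptor, stimulated with carbachol (final 1 uM, ~EC50), compound titration, 5 h at 37 °C. CCF4 loaded 1 h at RT; 460/530 nm ratio gave %activity and AC50.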

[5] = Stat Signaling Pathway (AID 446; active means well fitted curve in either direction with a large enough effect, not every such curve was filed as active;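 further: ME-180 cervical cancer cells given 40 pM IL-6 alongside compound; SIE-controlled beta-lactamase reporter measured as 460/530 nm FRET emission ratio; on the % scale 0 is the no-effect control and ±100 the full control effect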); details: ME-180 (cervical carcinoma) SIE beta-lactamase reporter, IL-6 stimulated, 5 h; at 7.69 µM (top of the series) unless noted
In short: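 Emission at 460 and 530 nm (excitation 405 nm) reports SIE-controlled beta-lactamase in ME-180 cells. Cells received compound with 40 pM IL-6 for 5 hrs at 37 C; data scaled between 300 pM IL-6 and 125 nM JAK-inhibitor controls.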

[6] = molecular target: Glucocorticoid receptor (Homo sapiens) (UniProt P04150); test: GR-GFP Redistribution (AID 450;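 active means compounds whose dose series gives a full or clear partial fitted curve of increased nuclear translocation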; further: potency means the concentration at half of the fitted maximal effect); details: U2OS GR-GFP nuclear translocation, laser cytometry, 2 h
[7] = molecular target: Glucocorticoid receptor (Homo sapiens) (UniProt P04150); test: GR-EFC Redistribution (AID 451; calls by dose curve; further: potency means the concentration at half of the fitted maximal effect); details: CHO-K1 GR-EFC translocation, beta-gal luminescence, 2 h
In short: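 CHO-K1 cells expressing nuclear EA and GR-ED fragments of b-gal; compounds titrated up to 46 uM final, 2 h at 37 C. GR nuclear translocation read as complemented b-gal luminescence after 1 h RT detection.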

[8] = molecular target: Mitogen-activated protein kinase 10 (Mus musculus) (UniProt Q61831); test: JNK3 AlphaScreen Assay (AID 530; active means well fitted curve in either direction with a large enough effect, not every such curve was filed as active;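 further: kinase came from lysate of stimulated human HepG2 cells; signal reports phosphorylation of biotinylated GST-cJun 1-79 at Ser73 with 10 µM ATP; on the % scale 0 is the no-effect control and ±100 the full control effect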); details: JNK3 lysate, c-Jun phosphorylation; series mostly up to 57.1 µM
In short: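 HepG2 lysate (IL-1b/TNFa pre-activated) + biotin-GST-cJun 1-79 + anti-pSer73 cJun; cpd titration, 15 min RT; ATP 10 uM start; Tris pH 7.6, MgCl2, DTT, vanadate; beads in EDTA buffer; AlphaScreen.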

[9] = molecular target: 3',5'-cyclic-AMP phosphodiesterase 4B (Homo sapiens) (UniProt Q07343); test: qHTS Assay for Inhibitors of PDE-IV (AID 607; active means well fitted activation curve with a large enough effect in the main read-out, with a control signal flat, not every such curve was filed as active; further: % of control where 0% means no effect); details: HEK293 ACTOne CNG channel cells, membrane potential fluorescence; series mostly up to 22.9 µM
In short: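 The readout is membrane depolarisation from a cAMP-sensing CNG channel, detected with a potential dye at ex 535/em 590. Cells were HEK293-derived (endogenous PDE-IV) at 1000 cells/well, titrated up to 22.9 uM final.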

[10] = molecular target: Cytochrome P450 2C9 (Homo sapiens) (UniProt P11712); test: qHTS Assay for Inhibitors and Substrates of Cytochrome P450 2C9 (AID 883); details: recombinant CYP2C9, luciferin-H luminescence, 60 min; series mostly up to 57.1 µM; further: on the % scale 0 is the no-effect control and ±100 the full control effect; nearly all actives have a fitted effect of over 60% in size
In short: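 Signal: luciferase luminescence reporting luciferin produced by CYP2C9. Conditions: 10nM enzyme, Luciferin-H 100uM at KM, 25mM KPO4, 37C, 60 min NADPH-driven reaction. Reference: 57uM sulphaphenazole as 100% inhibition.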

[11] = qHTS Assay for Lipid Storage Modulators (AID 1519; calls by dose curve); details: Drosophila S3 cells, BODIPY lipid droplet/cell ratio, laser cytometry, cells loaded with oleic acid; for activity change, negative = inhibition: at 57.5 µM (top of the series)
In short: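 Cells seeded at 5,000 per well were treated with compounds over a concentration series and loaded with oleic acid (400 uM, as added). Lipid droplet fluorescence (488 nm excitation, 500-530 nm channel) was read by laser-scanning cytometry and normalized to 20 uM Triacsin C.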

[12] = molecular target: Dual specificity protein kinase CLK4 (Homo sapiens) (UniProt Q9HAZ1); test: qHTS Assay for Inhibitors of CDC-like Kinase 4 (Kinase-Glo Assay) (AID 1770); details: recombinant Clk4, Kinase-Glo ATP depletion luminescence; series mostly up to 66.7 µM; further: nearly all actives have a fitted effect of over 65% in size; further: potency means the concentration at half of the fitted maximal effect
In short: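 Recombinant human Clk4 (25 nM) phosphorylated RS repeat peptide (100 uM) with 1 uM ATP in Tris pH 7.5/MgCl2/EGTA/DTT/Triton buffer for 4.5 h at room temperature. Residual ATP was quantified by Kinase-Glo luciferase luminescence.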

[13] = molecular target: Dual specificity protein kinase CLK4 (Homo sapiens) (UniProt Q9HAZ1); test: qHTS Assay for Inhibitors of CDC-like Kinase 4 (ADP-Glo Assay) (AID 1771); details: recombinant CLK4, ADP-Glo luminescence; series mostly up to 80 µM; further: nearly all actives have a fitted effect of over 70% in size; further: potency means the concentration at half of the fitted maximal effect
In short: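 25 nM Clk4, 100 uM RS peptide, 1 uM ATP (final); 2 mM MgCl2, 0.5 mM EGTA, 2.5 mM DTT, 0.01% Triton X-100; 1 hr RT. ADP-Glo readout: ATP depletion 45 min, conversion/luciferase 30 min, luminescence.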

[14] = molecular target: Dual specificity protein kinase CLK4 (Homo sapiens) (UniProt Q9HAZ1); test: qHTS Assay for Inhibitors of CDC-like Kinase 4 (ADP-FP Assay) (AID 1795); details: Transcreener ADP fluorescence polarization; series mostly up to 50 µM; further: nearly all actives have a fitted effect of over 60% in size; further: potency means the concentration at half of the fitted maximal effect
In short: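 Recombinant human Clk4 (6.25 nM) phosphorylated RS repeat peptide (100 uM) with 1 uM ATP in Tris pH 7.5/MgCl2/EGTA/DTT/Triton buffer for one hour. ADP was quantified by Transcreener competitive fluorescence polarization against an ADP calibration curve.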

[15] = molecular target: Ubiquitin carboxyl-terminal hydrolase 1 (Homo sapiens) (UniProt O94782); test: Inhibitors of USP1/UAF1: Pilot qHTS (AID 504865); details: purified USP1/UAF1, Ub-rhodamine cleavage fluorescence; series mostly up to 54.9 µM;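 further: rhodamine fluorescence freed from ubiquitin-rhodamine substrate followed over time; top concentration of the series differs between compounds; on the % scale 0 is the no-effect control and ±100 the full control effect; nearly all actives have a fitted effect of over 35% in size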
In short: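 USP1/UAF1 complex (1nM) preincubated with compound 15 min at room temperature, then Ub-Rho substrate (150nM final) added. Fluorescence read kinetically at 480/540 nm, 6 reads every 60 seconds. Buffer: 50mM HEPES pH 7.8, 0.5mM EDTA, 0.1 mg/ml BSA, 1mM TCEP, 0.01% Tween-20.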

[16] = Primary qHTS for small molecule stabilizers of the endoplasmic reticulum resident proteome: Secreted ER Calcium Modulated Protein (SERCaMP) assay (AID 1508630); details: SH-SY5Y GLuc-SERCaMP (Gaussia luciferase released on ER calcium loss) secretion, thapsigargin, luminescence; series mostly up to 38.4 µM; further: on the % scale 0 is the no-effect control and ±100 the full control effect
In short: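 The SH-SY5Y reporter protocol was run at 3 concentrations up to 38.3 uM (primary) or 11 concentrations (follow-up): 16 h compound, 100 nM thapsigargin for 4 h, then extracellular luciferase luminescence.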

[17] = molecular target: Cytochrome P450 3A4 (Homo sapiens) (UniProt P08684); test: qHTS Assay for Activators of Cytochrome P450 3A4 (AID 885); details: recombinant CYP3A4, Luciferin-PPXE luminescence, 60 min; series mostly up to 57.1 µM; further: nearly all actives have a fitted effect of over 65% in size
In short: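 Activators are scored by enhanced luminescence from CYP3A4 conversion of luciferin-PPXE (25uM, equal to KM) to luciferin, after 60 min at RT with an NADPH-regenerating system.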

[18] = molecular target: Cytochrome P450 3A4 (Homo sapiens) (UniProt P08684); test: qHTS Assay for Inhibitors and Substrates of Cytochrome P450 3A4 (AID 884); details: recombinant CYP3A4, Luciferin-PPXE luminescence; series mostly up to 57.1 µM; further: potency means the concentration at half of the fitted maximal effect; nearly all actives have a fitted effect of over 50% in size
In short: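 Luminescent readout of luciferin produced by CYP3A4 (20 nM) dealkylation of Luciferin-PPXE, 25 uM (its KM). NADPH-driven reaction ran 60 min at RT after 10 min compound preincubation; data scaled to 57 uM ketoconazole as 100% inhibition.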

[19] = measured here: cell count channel max response
[20] = measured here: lipid channel max response

Chain of 3',5'-cyclic-AMP phosphodiesterase 4B (Homo sapiens) (Q07343 whole entry, looked up): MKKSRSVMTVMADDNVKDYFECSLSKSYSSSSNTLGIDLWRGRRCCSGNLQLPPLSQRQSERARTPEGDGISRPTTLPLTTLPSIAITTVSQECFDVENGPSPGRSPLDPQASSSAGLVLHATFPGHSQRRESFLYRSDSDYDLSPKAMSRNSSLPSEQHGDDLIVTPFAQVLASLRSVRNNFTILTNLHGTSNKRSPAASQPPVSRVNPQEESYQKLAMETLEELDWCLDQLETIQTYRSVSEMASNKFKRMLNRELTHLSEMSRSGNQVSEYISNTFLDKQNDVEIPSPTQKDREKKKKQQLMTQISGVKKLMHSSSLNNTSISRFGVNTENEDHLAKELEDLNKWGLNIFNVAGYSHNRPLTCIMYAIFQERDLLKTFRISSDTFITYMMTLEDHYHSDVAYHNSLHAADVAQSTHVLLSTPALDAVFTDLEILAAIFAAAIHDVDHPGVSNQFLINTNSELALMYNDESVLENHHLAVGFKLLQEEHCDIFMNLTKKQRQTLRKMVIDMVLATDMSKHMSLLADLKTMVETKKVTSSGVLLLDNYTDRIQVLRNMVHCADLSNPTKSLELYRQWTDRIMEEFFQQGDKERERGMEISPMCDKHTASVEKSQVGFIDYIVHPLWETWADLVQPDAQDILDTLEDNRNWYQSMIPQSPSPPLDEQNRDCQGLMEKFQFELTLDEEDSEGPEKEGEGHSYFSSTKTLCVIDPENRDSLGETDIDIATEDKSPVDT
Chain of Dual specificity protein kinase CLK4 (Homo sapiens) (Q9HAZ1 whole entry, looked up): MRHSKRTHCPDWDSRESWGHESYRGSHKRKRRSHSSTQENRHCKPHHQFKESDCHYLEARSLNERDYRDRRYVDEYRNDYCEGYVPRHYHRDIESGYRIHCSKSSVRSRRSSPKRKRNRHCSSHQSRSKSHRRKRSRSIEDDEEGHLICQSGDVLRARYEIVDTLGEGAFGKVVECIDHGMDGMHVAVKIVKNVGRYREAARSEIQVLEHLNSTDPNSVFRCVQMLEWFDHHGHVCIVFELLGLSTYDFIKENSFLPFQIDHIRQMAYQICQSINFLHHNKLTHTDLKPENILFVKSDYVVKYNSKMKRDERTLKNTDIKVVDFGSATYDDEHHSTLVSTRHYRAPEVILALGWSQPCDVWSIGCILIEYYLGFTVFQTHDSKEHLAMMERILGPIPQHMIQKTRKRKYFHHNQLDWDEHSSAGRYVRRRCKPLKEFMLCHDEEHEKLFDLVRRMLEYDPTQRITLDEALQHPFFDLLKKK
Chain of Cytochrome P450 1A2 (Homo sapiens) (P05177 whole entry, looked up): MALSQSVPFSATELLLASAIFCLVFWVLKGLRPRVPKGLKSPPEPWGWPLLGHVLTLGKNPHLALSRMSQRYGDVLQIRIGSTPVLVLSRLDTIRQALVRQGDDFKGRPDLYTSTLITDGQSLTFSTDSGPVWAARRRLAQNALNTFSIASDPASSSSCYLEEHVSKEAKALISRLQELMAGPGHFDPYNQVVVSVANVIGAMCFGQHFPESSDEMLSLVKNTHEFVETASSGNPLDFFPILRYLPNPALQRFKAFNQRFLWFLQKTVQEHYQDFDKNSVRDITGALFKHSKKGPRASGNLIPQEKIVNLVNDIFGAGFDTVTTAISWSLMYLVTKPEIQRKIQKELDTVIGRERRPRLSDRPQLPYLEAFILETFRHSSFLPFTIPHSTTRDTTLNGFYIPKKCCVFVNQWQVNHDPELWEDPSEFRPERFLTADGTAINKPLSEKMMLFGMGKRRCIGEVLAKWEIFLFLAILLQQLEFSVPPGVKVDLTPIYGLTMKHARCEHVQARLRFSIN
Chain of Ubiquitin carboxyl-terminal hydrolase 1 (Homo sapiens) (O94782 whole entry, looked up): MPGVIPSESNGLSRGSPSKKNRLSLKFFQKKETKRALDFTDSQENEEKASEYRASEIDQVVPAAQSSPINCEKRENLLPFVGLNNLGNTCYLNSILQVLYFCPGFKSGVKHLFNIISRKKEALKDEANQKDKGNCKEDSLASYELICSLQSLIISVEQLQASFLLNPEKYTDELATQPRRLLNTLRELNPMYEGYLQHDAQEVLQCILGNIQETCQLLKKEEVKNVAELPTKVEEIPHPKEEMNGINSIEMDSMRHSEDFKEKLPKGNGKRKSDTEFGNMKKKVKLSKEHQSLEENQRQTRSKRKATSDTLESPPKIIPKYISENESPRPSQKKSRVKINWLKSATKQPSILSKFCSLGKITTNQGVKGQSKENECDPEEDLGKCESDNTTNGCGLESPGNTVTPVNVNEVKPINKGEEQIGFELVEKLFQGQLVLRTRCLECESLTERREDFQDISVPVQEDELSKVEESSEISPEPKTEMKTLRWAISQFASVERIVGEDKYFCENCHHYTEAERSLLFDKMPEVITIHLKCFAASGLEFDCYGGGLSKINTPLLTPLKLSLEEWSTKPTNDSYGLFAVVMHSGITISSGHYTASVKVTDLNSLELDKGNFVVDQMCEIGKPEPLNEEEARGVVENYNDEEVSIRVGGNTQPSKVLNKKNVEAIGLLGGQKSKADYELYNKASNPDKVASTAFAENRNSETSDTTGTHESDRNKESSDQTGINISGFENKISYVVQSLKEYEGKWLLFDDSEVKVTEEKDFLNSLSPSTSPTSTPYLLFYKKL
Chain of Cytochrome P450 3A4 (Homo sapiens) (P08684 whole entry, looked up): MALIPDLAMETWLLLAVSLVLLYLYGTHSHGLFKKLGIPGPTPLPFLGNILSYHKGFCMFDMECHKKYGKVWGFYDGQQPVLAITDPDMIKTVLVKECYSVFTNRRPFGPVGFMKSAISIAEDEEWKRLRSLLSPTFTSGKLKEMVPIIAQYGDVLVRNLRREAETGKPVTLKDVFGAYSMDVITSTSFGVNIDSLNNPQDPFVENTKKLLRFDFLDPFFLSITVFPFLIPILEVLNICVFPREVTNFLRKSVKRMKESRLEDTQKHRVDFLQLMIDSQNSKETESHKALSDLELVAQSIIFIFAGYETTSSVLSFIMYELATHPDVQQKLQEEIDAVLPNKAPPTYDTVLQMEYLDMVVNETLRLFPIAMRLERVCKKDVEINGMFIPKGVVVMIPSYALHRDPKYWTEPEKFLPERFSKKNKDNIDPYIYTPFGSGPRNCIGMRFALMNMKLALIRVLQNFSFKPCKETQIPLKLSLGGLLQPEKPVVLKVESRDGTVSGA
Chain of Lysosomal acid glucosylceramidase (Homo sapiens) (P04062 whole entry, looked up): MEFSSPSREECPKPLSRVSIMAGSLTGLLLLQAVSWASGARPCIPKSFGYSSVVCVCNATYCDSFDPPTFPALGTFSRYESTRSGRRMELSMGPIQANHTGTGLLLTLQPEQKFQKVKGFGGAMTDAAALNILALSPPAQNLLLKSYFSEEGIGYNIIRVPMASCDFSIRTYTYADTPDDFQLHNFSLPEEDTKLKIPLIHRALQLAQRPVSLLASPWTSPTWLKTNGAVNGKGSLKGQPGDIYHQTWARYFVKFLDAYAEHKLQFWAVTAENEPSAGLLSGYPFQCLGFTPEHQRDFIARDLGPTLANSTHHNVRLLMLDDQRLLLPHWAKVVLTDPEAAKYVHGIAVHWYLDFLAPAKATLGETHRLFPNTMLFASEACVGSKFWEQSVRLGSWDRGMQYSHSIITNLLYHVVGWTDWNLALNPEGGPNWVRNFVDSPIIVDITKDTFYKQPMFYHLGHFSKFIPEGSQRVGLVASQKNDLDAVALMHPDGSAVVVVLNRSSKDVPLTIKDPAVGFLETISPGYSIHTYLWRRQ
Chain of Glucocorticoid receptor (Homo sapiens) (P04150 whole entry, looked up, the tested form may be a part): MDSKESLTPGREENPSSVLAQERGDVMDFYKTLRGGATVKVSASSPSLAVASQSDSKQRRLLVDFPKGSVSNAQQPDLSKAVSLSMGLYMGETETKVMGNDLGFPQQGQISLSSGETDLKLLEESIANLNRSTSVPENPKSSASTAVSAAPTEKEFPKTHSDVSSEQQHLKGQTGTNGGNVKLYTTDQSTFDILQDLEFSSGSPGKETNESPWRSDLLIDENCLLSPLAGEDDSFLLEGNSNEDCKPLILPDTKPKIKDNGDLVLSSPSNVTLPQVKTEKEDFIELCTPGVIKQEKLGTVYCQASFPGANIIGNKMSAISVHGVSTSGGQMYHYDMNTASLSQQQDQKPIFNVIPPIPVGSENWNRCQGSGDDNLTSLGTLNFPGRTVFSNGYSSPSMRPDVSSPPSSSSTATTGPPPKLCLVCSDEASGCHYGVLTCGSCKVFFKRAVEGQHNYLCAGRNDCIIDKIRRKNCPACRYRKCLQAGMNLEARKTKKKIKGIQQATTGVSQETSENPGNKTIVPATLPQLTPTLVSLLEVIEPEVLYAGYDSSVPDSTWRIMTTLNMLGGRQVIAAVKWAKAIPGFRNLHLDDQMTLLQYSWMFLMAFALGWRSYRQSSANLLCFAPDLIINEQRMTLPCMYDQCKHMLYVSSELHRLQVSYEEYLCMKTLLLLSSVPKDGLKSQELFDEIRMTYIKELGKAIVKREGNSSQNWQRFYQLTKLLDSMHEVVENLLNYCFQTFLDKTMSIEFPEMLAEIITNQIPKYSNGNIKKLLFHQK
Chain of Cytochrome P450 2C9 (Homo sapiens) (P11712 whole entry, looked up): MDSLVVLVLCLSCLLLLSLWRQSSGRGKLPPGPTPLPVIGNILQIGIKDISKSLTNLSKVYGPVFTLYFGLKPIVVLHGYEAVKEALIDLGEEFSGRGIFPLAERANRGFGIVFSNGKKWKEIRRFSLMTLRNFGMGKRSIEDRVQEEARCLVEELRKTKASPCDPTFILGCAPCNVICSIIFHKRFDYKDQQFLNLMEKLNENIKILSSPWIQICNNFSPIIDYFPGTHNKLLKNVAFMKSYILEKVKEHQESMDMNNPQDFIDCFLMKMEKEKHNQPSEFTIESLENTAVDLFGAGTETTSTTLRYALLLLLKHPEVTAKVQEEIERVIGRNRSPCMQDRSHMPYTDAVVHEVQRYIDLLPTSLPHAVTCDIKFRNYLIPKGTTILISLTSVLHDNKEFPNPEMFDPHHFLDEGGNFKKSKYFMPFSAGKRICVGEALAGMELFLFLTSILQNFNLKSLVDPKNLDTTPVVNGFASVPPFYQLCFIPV

COc1ccc(-c2nc3cnc(N4CCOCC4)nc3n(C[C@H]3CCCO3)c2=O)cc1
4.58%: max response [11, 19]
6.82%: max response [11, 20]
active: Potency [3] 5.01 µM
inactive: Potency [1] > 11.4 µM | activity change, negative = inhibition [2] 8.17% | activity change, negative = inhibition [4] 15.8% | activity, negative = inhibition [5] 9.41% | Potency [6] > 9.22 µM | Potency [7] > 46 µM | outcome [8] | Potency [9] | Potency [10] | activity change, negative = inhibition [11] 1.98% | Potency [12] | Potency [13] | Potency [14] | Potency [15] | Potency [16]

Cc1nc2cnc(Oc3ccccc3)nc2n(C)c1=O
14.9%: max response [11, 19]
inactive: Potency [1] > 11.4 µM | activity change, negative = inhibition [2] -8.04% | activity change, negative = inhibition [4] -5.98% | activity, negative = inhibition [5] -10.2% | Potency [6] > 9.22 µM | Potency [7] > 46 µM | outcome [8] | Potency [9] | activity change, negative = inhibition [11] 6.1% | Potency [12] | Potency [13] | Potency [14] | Potency [15] | Potency [16]
19.9%: max response [11, 20]
active: Potency [3] 12.6 µM

COc1ncc2nc(-c3ccccc3)c(=O)n(C)c2n1
inactive: Potency [1] > 11.4 µM | activity change, negative = inhibition [2] -19.1% | activity change, negative = inhibition [4] 11.3% | activity, negative = inhibition [5] -14.9% | Potency [6] > 9.22 µM | Potency [7] > 46 µM | outcome [8] | Potency [9] | activity change, negative = inhibition [11] 6.24% | Potency [12] | Potency [13] | Potency [14] | Potency [15] | Potency [16]
24.3%: max response [11, 20]
20%: max response [11, 19]
active: Potency [3] 1.58 µM

COc1ccc(-n2c(=O)c(C)nc3cnc(OC)nc32)cc1
12%: max response [11, 19]
inactive: Potency [1] > 11.4 µM | activity change, negative = inhibition [2] 13.3% | Potency [3] | activity change, negative = inhibition [4] 3.92% | activity, negative = inhibition [5] -15.2% | Potency [6] > 9.22 µM | Potency [7] > 46 µM | outcome [8] | Potency [9] | Potency [17] | activity change, negative = inhibition [11] 4.38% | Potency [12] | Potency [13] | Potency [14] | Potency [15] | Potency [16]
18.2%: max response [11, 20]

CN1CCN(c2ncnc3ccc(-c4ccc5c(c4)OCO5)cc23)CC1
5.74%: max response [11, 20]
active: Potency [3] 2.51 µM | Potency [18] 7.94 µM | Potency [12] 282 nM | Potency [13] 562 nM | Potency [14] 158 nM
inactive: Potency [1] > 11.4 µM | activity change, negative = inhibition [2] -24.4% | activity change, negative = inhibition [4] -20.4% | activity, negative = inhibition [5] 6.89% | Potency [6] > 46 µM | Potency [7] > 46 µM | outcome [8] | Potency [9] | Potency [17] | activity change, negative = inhibition [11] 4.95% | Potency [15] | Potency [16]
4.86%: max response [11, 19]
